Inconclusive results are not listed. The source made the active and inactive calls. Unless noted, the call rests on the fitted dose curve; in most records, active means well fitted curve in the direction sought with a large enough effect; inconclusive means small, poorly fitted or top-dose-only effect, or another doubt; inactive means no such curve, though single readings can be large; an effect the other way counts as inactive or inconclusive.

Experiment [1] concerns the target Estrogen receptor (Homo sapiens) (UniProt P03372). The experiment is described as follows: qHTS assay for small molecule agonists of estrogen receptor alpha signaling (AID 588514; calls by dose curve; further: nearly all actives have a fitted effect of over 70% in size; further: potency means the concentration at half of the fitted maximal effect;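 on activation: 0% = vehicle only and 100% = reference agonist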). In a few lines:
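EC50 and efficacy came from Hill fits of beta-lactamase reporter signal (CCF4 dye, 2 h at room temperature) scaled between DMSO and 20 nM 17-beta-estradiol. Agonist mode: HEK293 ER-alpha-UAS-bla cells in charcoal/dextran-stripped serum medium, 18 h compound exposure at 37 C.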
(In general: qHTS replaces the single test concentration by a dilution series.)

Experiment [2] can be described thus: qHTS assay for small molecule antagonists of peroxisome proliferator-activated receptor delta signaling (AID 588535; active means well fitted inhibition curve with a large enough effect in the signal ratio, with a control signal flat, not every such curve was filed as active; the % refers to the signal ratio;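 on max response: cells co-treated with a PPAR-delta agonist as stimulator during compound exposure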). The following applies: HEK293T PPARd-UAS-bla, beta-lactamase FRET ratio, 18 h; 460 nm channel. In outline:
(§1)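 Titrations were run on PPAR-delta-UAS-bla HEK293T cells in charcoal/dextran-stripped serum, incubated 18 h at 37 C. CCF4 fluorescence (460/530 nm) after 2 h RT; Hill equation yields IC50 and maximal response.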

The target in experiment [3] is Peroxisome proliferator-activated receptor delta (Homo sapiens) (UniProt Q03181). The description is as above. In outline: as §1
Peroxisome proliferator-activated receptor delta (Homo sapiens), sequence (Q03181 whole entry, looked up): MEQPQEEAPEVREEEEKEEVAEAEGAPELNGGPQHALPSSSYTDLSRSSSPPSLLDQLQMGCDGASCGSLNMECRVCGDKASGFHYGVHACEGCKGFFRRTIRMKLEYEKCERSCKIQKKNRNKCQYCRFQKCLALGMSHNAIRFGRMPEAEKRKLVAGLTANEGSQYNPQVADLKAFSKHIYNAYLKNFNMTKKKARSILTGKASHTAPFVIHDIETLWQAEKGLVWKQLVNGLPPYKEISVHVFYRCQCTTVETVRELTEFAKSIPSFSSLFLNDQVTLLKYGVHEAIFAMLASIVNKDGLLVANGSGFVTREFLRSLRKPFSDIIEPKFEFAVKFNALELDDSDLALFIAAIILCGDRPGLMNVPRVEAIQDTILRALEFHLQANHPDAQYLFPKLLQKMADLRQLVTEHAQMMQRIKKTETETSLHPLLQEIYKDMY
For experiment [4], the target named is Peroxisome proliferator-activated receptor gamma (Homo sapiens) (UniProt P37231). The experiment is described as follows: qHTS assay for small molecule agonists of peroxisome proliferator-activated receptor gamma signaling (AID 588536; active means well fitted curve in the direction sought with a large enough effect in the signal ratio, with a control signal flat, not every such curve was filed as active; the % refers to the signal ratio;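 further: 0% = DMSO basal wells and 100% = rosiglitazone at 2 µM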). In a few lines:
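Cells were plated and held 6–6.5 h at 37 C, then compounds were added as a titration series. After a further 16 h, CCF4 dye was loaded for 2 h at room temperature and emission at 460/530 nm recorded.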

The nature of experiment [5]: qHTS assay for small molecule agonists of retinoid X receptor alpha signaling (AID 588544; calls by dose curve;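 on activation: 0% = DMSO basal wells and 100% = reference agonist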). Particulars: HEK293T RXRa-UAS-bla, beta-lactamase reporter, 18 h; 530 nm emission.
The target of experiment [6] is Retinoic acid receptor RXR-alpha (Homo sapiens) (UniProt P19793). Described as above.
Retinoic acid receptor RXR-alpha (Homo sapiens), sequence (P19793 whole entry, looked up): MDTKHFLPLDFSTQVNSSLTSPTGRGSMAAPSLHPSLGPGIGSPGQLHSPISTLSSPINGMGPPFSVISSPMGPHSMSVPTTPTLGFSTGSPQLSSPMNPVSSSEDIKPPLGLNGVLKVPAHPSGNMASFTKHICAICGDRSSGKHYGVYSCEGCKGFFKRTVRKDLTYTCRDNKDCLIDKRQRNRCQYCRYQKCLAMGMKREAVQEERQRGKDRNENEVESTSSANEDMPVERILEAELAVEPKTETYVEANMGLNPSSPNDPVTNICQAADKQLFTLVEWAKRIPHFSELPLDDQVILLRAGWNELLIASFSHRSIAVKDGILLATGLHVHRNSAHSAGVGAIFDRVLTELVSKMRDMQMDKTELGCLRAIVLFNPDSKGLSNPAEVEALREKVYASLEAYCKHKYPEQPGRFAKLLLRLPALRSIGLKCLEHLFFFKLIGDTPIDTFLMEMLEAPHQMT
In experiment [7] the target is Thyroid hormone receptor beta (Homo sapiens) (UniProt P10828). The experiment is described as follows: qHTS assay for small molecule agonists of thyroid hormone receptor beta signaling (AID 588545; calls by dose curve;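 further: 0% = DMSO only and 100% = 10 nM T3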). In a few lines:
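Stimulation of a TR-driven beta-lactamase reporter was quantified in GripTite HEK 293 cells. Compound series ran for 18 hrs; curves were normalized to T3 and DMSO controls and fitted to yield EC50.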

A short description of experiment [8]: qHTS assay for small molecule antagonists of retinoid X receptor alpha signaling (AID 588546; active means well fitted inhibition curve with a large enough effect in the signal ratio, with a control signal flat, not every such curve was filed as active; the % refers to the signal ratio; further: potency means the concentration at half of the fitted maximal effect;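 on max response: cells stimulated with 9-cis-retinoic acid as agonist; on the % scale 0 is the no-effect control and ±100 the full control effect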). Particulars: HEK293T RXRa-UAS-bla, beta-lactamase ratio, antagonist mode; measured here: W530 green channel, cytotoxicity proxy. In outline: (§2)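 Beta-lactamase reporter inhibition, read as CCF4 fluorescence ratio (ex 405, em 460/530 nm) after 2 h at RT. HEK293T UAS-bla cells, 2500/well, were stimulated with 9-cis-RA at 500 or 100 nM final alongside test compound for 18 h at 37 C.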

The target in experiment [9] is Retinoic acid receptor RXR-alpha (Homo sapiens) (UniProt P19793). The description is as above. Particulars: HEK293T RXRa-UAS-bla, beta-lactamase ratio, antagonist mode. In a few lines: as §2
Experiment [10] can be described thus: qHTS assay for small molecule activators of the p53 signaling pathway (AID 651743; active means well fitted activation curve with a large enough effect in the signal ratio, not every such curve was filed as active; the % refers to the signal ratio; further: series mostly up to about 92 µM; % of control where 0% means no effect). Particulars: HCT-116 p53RE-bla, beta-lactamase FRET ratio, 16 h; activation: stronger effect = higher value. In outline:
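After 16 hours compound treatment at 37 C, HCT-116 cells stably expressing p53RE-driven beta-lactamase were loaded with LiveBLAzer B/G FRET substrate for 2 hours at room temperature. Fluorescence intensity served as the p53 activation read-out.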

Experiment [11] is described as follows: qHTS assay for environmental chemicals that activate the Aryl hydrocarbon Receptor (AhR) signaling pathway (AID 651777). Further: % of control where 0% means no effect; nearly all actives have a fitted effect of over 15% in size. Particulars: 1A2-DRE human hepatoma cells, luciferase, 24 h; activation: stronger effect = higher value. In outline: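 Stable CYP1A2 promoter/DRE-luciferase human hepatoma line treated 24 hr; One-Glo luminescence, 30 min RT.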
The target in experiment [12] is Peroxisome proliferator-activated receptor alpha (Homo sapiens) (UniProt Q07869). The experiment is described as follows: qHTS assay for small molecule agonists of the peroxisome proliferator-activated receptor alpha (PPARalpha) signaling pathway (AID 651778). Further: % of control where 0% means no effect. Particulars: PathHunter PPARalpha complementation, chemiluminescence, 6 h; max response: stronger effect = higher value. In a few lines: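 Chemiluminescence from complemented enzyme reported PPARalpha activation in cells after 6 hr of compound treatment at 37 C. The detection reagent was incubated for 60 min at room temperature, and compounds were scored as agonists.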
Peroxisome proliferator-activated receptor alpha (Homo sapiens), sequence (Q07869 whole entry, looked up): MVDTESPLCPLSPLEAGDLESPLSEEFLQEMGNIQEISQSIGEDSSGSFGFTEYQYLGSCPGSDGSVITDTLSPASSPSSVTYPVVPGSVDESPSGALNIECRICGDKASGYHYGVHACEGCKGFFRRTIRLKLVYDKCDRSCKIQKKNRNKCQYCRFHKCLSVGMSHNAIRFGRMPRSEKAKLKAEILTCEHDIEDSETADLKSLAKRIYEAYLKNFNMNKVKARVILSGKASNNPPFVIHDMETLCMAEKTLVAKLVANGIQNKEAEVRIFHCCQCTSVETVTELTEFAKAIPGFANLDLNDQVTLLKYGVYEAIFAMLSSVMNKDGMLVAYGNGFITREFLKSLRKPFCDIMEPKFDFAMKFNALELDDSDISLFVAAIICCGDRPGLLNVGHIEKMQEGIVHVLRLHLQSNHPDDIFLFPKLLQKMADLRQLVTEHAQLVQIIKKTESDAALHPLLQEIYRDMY

The nature of experiment [13]: qHTS assay for small molecule agonists of the antioxidant response element (ARE) signaling pathway measured by Nrf2-dependant transcriptional activity (AID 720636; active means well fitted curve in the direction sought with a large enough effect in the repeat runs; an effect the other way counts as inactive or inconclusive;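 further: HepG2 cells with an ARE-driven luciferase reporter; % of control where 0% means no effect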). In outline: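 Reporter gene assay, HepG2 ARE-luc: 16 hr compound, 37 C, 5% CO2; read-out luciferase luminescence.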
Experiment [14] in a line: qHTS assay for small molecule agonists of the antioxidant response element (ARE) signaling pathway measured by Nrf2-dependant transcriptional activity - cell viability counter screen (AID 720653; active means well fitted curve in the direction sought with a large enough effect in the repeat runs; an effect the other way counts as inactive or inconclusive; further: on the % scale 0 is the no-effect control and ±100 the full control effect). The following applies: ARE-bla HepG2 viability, CellTiter-Glo ATP luminescence, 16 h; max response: stronger effect = lower value. In outline:
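Cytotoxicity counter screen: intracellular ATP quantified by CellTiter-Glo luminescence in the same ARE-bla HepG2 plates, after 16 h compound exposure and a 2 h beta-lactamase substrate step.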

The nature of experiment [15]: qHTS assay for cell viability of HEK293 cells (AID 743288). Further: on the % scale 0 is the no-effect control and ±100 the full control effect; nearly all actives have a fitted effect of over 50% in size. Particulars: ATP luminescence (CellTiter-Glo), 18 h; max response: stronger effect = lower value. In outline: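 After 18 h compound exposure at 37 C, parental HEK293 cells (2,000/well) are lysed with CellTiter-Glo and luminescence is read following 30 min at room temperature.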
A short description of experiment [16]: qHTS assay for cell viability of the p53RE-bla HCT-116 cell line (AID 743292). Further: on the % scale 0 is the no-effect control and ±100 the full control effect; nearly all actives have a fitted effect of over 55% in size. In a few lines:
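Readout: CellTiter-Glo luminescence after 30 min RT. Treatment: compounds in DMSO, 16 h, 37 C. Cells: CellSensor p53RE-bla HCT-116, 4,000/well, preincubated 5 h.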

The target in experiment [17] is Nuclear receptor subfamily 1 group I member 2 (Rattus norvegicus) (UniProt Q9R1A7). The experiment is described as follows: qHTS assay for small molecule activators of the rat pregnane X receptor (rPXR) signaling pathway (AID 651751; call rule not given here; further: 0% is about no effect). Particulars: rPXR reporter cells, luciferase (One-Glo), 24 h.
Nuclear receptor subfamily 1 group I member 2 (Rattus norvegicus), sequence (Q9R1A7 whole entry, looked up): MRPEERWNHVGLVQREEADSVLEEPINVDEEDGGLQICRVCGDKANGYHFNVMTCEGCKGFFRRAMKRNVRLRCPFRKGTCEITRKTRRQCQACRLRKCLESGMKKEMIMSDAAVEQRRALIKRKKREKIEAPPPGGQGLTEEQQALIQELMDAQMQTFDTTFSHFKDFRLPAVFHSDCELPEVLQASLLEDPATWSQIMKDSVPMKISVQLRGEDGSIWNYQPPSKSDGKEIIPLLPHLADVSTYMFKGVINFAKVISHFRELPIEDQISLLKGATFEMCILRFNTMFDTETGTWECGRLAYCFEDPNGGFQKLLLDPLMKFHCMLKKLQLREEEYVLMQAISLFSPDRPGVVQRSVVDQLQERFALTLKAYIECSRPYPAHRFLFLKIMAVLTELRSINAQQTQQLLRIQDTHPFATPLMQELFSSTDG
Experiment [18] can be described thus: qHTS assay for small molecule activators of the human pregnane X receptor (PXR) signaling pathway (AID 720659; call rule not given here; further: 0% is about no effect).
Experiment [19] has as its target Vitamin D3 receptor (Homo sapiens) (UniProt P11473). The experiment is described as follows: qHTS assay for small molecule antagonists of vitamin D receptor signaling (AID 588541; calls by dose curve;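 further: receptor activated by calcitriol during compound treatment; series mostly up to about 77 µM; on the % scale 0 is the no-effect control and ±100 the full control effect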). In outline:
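Antagonist-mode beta-lactamase reporter assay: HEK293T VDR-UAS-bla cells were exposed to titrated compound alongside 1-alpha,25-dihydroxyvitamin D3 at 3 nM final for 16 h. Values were normalized to the 50 nM agonist control and DMSO basal, with IC50 and efficacy from Hill equation fits.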

Experiment [20] concerns the target Thyroid hormone receptor beta (Homo sapiens) (UniProt P10828). The experiment is described as follows: qHTS assay for small molecule antagonists of thyroid hormone receptor beta signaling (AID 588547; active means well fitted inhibition curve with a large enough effect in the signal ratio, with a control signal flat, not every such curve was filed as active; the % refers to the signal ratio;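 further: cells stimulated with 0.4 nM T3 agonist during compound exposure; series mostly up to about 77 µM; on the % scale 0 is the no-effect control and ±100 the full control effect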). Particulars: TR-UAS-bla HEK293, beta-lactamase ratio, antagonist mode, 18 h. In outline:
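Inhibition of T3-driven (0.4nM final) beta-lactamase reporter activity was measured over 0.59 nM to 92 uM compound after 18 h at 37 C. The cells were GripTite HEK293 TR-UAS-bla in charcoal/dextran-stripped serum, with CCF4 ratio read-out and IC50 from Hill fits.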

Thyroid hormone receptor beta (Homo sapiens), sequence (P10828 whole entry, looked up): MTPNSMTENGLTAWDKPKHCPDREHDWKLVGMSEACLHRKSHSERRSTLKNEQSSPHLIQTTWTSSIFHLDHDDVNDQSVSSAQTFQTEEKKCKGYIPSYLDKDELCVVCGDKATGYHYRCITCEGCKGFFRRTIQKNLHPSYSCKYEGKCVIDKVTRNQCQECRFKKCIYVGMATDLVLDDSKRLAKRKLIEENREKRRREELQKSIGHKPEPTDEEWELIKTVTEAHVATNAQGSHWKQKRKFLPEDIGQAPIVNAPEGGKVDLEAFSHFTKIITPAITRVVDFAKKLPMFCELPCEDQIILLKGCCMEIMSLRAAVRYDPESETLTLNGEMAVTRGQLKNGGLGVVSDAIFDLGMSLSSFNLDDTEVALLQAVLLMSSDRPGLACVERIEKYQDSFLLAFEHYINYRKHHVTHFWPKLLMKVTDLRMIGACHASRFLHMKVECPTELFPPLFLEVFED
Vitamin D3 receptor (Homo sapiens), sequence (P11473 whole entry, looked up): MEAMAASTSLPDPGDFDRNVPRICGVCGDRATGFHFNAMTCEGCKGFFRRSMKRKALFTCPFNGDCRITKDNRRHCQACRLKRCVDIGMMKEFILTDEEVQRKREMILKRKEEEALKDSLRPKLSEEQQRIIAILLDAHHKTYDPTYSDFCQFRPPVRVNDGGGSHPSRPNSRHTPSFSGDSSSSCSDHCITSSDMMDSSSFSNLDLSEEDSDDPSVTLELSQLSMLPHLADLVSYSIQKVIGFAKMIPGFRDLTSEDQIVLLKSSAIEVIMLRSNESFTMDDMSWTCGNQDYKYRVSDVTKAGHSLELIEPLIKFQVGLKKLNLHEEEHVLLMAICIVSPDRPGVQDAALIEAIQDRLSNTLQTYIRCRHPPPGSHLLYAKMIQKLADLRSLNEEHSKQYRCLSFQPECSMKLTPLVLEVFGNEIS
Peroxisome proliferator-activated receptor gamma (Homo sapiens), sequence (P37231 whole entry, looked up): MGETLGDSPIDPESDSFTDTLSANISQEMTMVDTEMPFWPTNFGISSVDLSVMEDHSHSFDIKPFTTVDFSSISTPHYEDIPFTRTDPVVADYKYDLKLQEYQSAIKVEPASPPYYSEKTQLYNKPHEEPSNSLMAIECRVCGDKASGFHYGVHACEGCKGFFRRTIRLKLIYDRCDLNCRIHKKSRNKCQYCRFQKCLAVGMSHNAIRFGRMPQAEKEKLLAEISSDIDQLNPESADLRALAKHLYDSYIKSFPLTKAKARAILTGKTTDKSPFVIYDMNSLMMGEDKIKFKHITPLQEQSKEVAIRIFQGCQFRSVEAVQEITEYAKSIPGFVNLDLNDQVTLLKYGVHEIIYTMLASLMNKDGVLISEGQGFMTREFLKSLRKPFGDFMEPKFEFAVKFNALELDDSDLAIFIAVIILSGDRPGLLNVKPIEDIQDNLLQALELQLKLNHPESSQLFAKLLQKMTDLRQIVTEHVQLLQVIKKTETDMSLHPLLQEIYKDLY
Estrogen receptor (Homo sapiens), sequence (P03372 whole entry, looked up): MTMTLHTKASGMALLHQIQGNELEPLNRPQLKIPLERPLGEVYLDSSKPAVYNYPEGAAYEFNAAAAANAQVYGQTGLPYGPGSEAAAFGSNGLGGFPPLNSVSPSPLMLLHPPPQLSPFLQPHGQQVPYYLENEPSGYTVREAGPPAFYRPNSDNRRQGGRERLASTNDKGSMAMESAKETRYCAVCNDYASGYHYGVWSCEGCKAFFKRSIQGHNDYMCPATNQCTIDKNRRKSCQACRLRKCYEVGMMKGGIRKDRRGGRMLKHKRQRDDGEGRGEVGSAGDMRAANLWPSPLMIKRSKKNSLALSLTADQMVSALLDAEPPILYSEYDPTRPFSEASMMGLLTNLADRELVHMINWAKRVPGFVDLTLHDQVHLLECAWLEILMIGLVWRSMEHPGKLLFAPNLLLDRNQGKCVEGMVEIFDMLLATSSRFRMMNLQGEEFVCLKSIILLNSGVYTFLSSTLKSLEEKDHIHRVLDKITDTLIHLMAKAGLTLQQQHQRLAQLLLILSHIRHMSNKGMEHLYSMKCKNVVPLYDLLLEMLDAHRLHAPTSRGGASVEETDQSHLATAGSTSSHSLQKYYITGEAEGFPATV

Take `C[Si](Cl)(Cl)c1ccccc1`: the Potency entry in experiment [1], in [3], in [6], in [7], in [13] and in experiment [16] was “inactive” each time. For the same compound, the max response is 44.2% in experiment [2]; -17.5% in experiment [5]; -2.11% in [8]; -4.88% (inactive) in experiment [9]; -2.64% (inactive) in experiment [12]; -14.9% (inactive) in experiment [14]. Further, the values for the max response in [15] and in experiment [17] were -2.42% (inactive) and -3.28% (inactive), respectively. The result in experiment [4] and in [18] was inactive. Moreover, the results for the activation in [10] and in experiment [11] were -1.52% (inactive) and 0.0847% (inactive), respectively.
For `C[C@]12CCC(=O)C=C1CC[C@@H]1[C@@H]2[C@@H](O)C[C@]2(C=O)[C@@H](C(=O)CO)CC[C@@H]12`, the Potency entry in experiment [1], in [19], in [6], in experiment [13] and in experiment [16] was “inactive” throughout. For the same compound, the compound was called inactive in experiment [4] and in [18]. In addition, the max response is 19.7% in experiment [5]; -18.8% in [8]; 1.07% (inactive) in [9]; 0.506% (inactive) in experiment [12]; -8.31% (inactive) in experiment [14]; -8.63% (inactive) in experiment [15]. The max response in experiment [17] was -0.971% (inactive). In addition, in experiment [20], the activity change % (negative = inhibition) is 7.91% (inactive). The values for the activation in [10] and in [11] were -0.611% (inactive) and -0.37% (inactive), respectively.
As for `C=Cc1ccccc1Br`, the Potency result in experiment [1], in [3], in experiment [19], in experiment [6], in experiment [7] and in [13] was “inactive” in each case. In addition, the Potency result in experiment [16] was “inactive”. Besides, the max response in experiment [2] is -10.1%; in experiment [5] it was -4.64%; in [8], 1.9%; in experiment [9], -9.99% (inactive); in experiment [12], 0.716% (inactive); in experiment [14], -11.1% (inactive). For the same compound, the max response in experiment [15] was -11.7% (inactive); in experiment [17] it was -0.877% (inactive). Moreover, the compound was called inactive in [4] and in [18]. Besides, in experiment [20], the activity change % (negative = inhibition) is -5.89% (inactive). For the same compound, the activation was -6.55% (inactive) in experiment [10] and 1.62% (inactive) in experiment [11].
As for `CCCCCCCCCC[N+](C)(C)Cc1ccccc1`, the Potency in experiment [1] was 1.12 µM (active); in experiment [9], 35.5 µM (active). For the same compound, the compound was called inactive in [4] and in [18]. In addition, the Potency result in experiment [19], in [7] and in experiment [13] was “inactive” throughout. Further, the max response is 16% in experiment [8]; 7.43% (inactive) in experiment [12]; -23% (inactive) in experiment [14]; -27.5% (inactive) in [15]; -4.11% (inactive) in experiment [17]. The activation in experiment [10] is 6.02% (inactive); in experiment [11] it was 0.379% (inactive).
For `CC1COCc2cc3c(cc21)C(C)(C)C(C)C3(C)C` (configuration not stated), in [1], the Potency was 11.2 µM (active). The max response in [2] was -16.1%; in [5], -11.9%; in experiment [8], -17.6%; in [9], 0.528% (inactive); in [14], -2.78% (inactive); in experiment [15], -3.83% (inactive). Moreover, the max response in experiment [17] is 3.75% (inactive). The Potency entry in experiment [3], in [19], in experiment [6], in [7], in [13] and in experiment [16] was “inactive” each time. Besides, the compound was classed as inactive in experiment [4]. The activity change % (negative = inhibition) in experiment [20] is 0.269% (inactive). In addition, the values for the activation in experiment [10] and in experiment [11] were -1.06% (inactive) and 1.13% (inactive), respectively.

The values are drawn from PubChem BioAssay (NCATS).
